# Experimental data from PubChem BioAssay (NCATS).
# Records with an inconclusive call do not appear.
# Assay: qHTS for identification of novel therapeutic agents for treatment of microphthalmiaassociated transcription factor (MiT) renal cell carcinoma (RCC) (AID 1963991)
# Conditions: CellTiter-Glo, 48 h, stronger effect = lower value
# Text: PI: Marston Linehan Ph.D.
# Urologic Oncology Branch, Center for Cancer Research (CCR)
# National Cancer Institute (NCI), National Institute of Health (NIH), Bethesda, Maryland
# MiT-Renal Cell Carcinoma (RCC) is characterized by genomic translocations involving microphthalmia-associated transcription factor (MiT) family members TFE3, TFEB, or MITF. MiT-RCC represents a specific subtype of sporadic RCC that is predominantly seen in young patients and can present with heterogeneous histological features making diagnosis challenging. Moreover, the disease biology of this aggressive cancer is poorly understood and there is no accepted standard of care therapy for patients with advanced disease. Tumor-derived cell lines have been established from human TFE3-RCC providing useful models for preclinical studies. TFE3-RCC tumor derived cell lines and their tissues of origin were characterized by IHC and gene expression analyses. An unbiased high-throughput drug screen was performed to identify novel therapeutic agents for treatment of MiT-RCC. Potential therapeutic candidates were validated in in vitro and in vivo preclinical studies. Mechanistic assays were conducted to confirm the on-target effects of drugs. The results of a high-throughput small molecule drug screen utilizing three TFE3-RCC tumor-derived cell lines identified five classes of agents with potential pharmacological efficacy, including inhibitors of phosphoinositide-3-kinase (PI3K) and mechanistic target of rapamycin (mTOR), and several additional agents, including the transcription inhibitor Mithramycin A. Upregulation of the cell surface marker GPNMB, a specific MiT transcriptional target, was confirmed in TFE3-RCC and evaluated as a therapeutic target using the GPNMB-targeted antibody-drug conjugate CDX-011. […] The results of the high-throughput drug screen and validation studies in TFE3-RCC tumor-derived cell lines have provided in vitro and in vivo preclinical data supporting the efficacy of the PI3K/mTOR inhibitor.
# SEQUENCE No. (e.g., 1, 2, 3, etc.); […] (e.g., Cells, Incubation, Reagent, etc.); VALUE; DESCRIPTION.
# 1; Cells; 3 uL; white, solid-bottom Grenier assay plate.
# 2; Compounds; 23 nL; Kalypsis pin-tool (Wako USA).
# 3; Incubation; 48 hr; 37 C, 5% CO2, 95% humidity.
# 4; Reagent; 3 uL; CellTiter-Glo reagent (Promega).
# 5; Incubation; 15 min; room temperature.
# 6; Detection; Luminescence; ViewLux plate reader (PerkinElmer).
# NOTES (numbers refer to Sequence numbers above)
# 1. Quantitative high-throughput screening (qHTS) of 1912 pharmacologically defined small molecule compounds was conducted on three TFE3-fusion cell lines bearing three different fusion partners (UOK109, UOK124, UOK145). Briefly, 500 cells in complete growth media were plated into white, solid-bottom, 1536-well tissue culture treated plates (Grenier Cat. 789173-F) using a Multidrop Combi cassette dispenser.
# 2. Twenty-three nanoliter of 1912 pharmacologically defined small molecule compounds of the NCATS Mechanism Interrogation PlatE (MIPE) version 4.0 were added to each assay plate using a Pintool Dispenser (Wako) equipped with 1536 pin head.
# 3. Plates were covered with stainless steel gasketed lids and incubated for 48 hours at standard cell culture conditions.
# 4. Viability was assessed by adding 3uL of CellTiter-Glo detection reagent (Promega).
# 5. Plates were covered with gasket lids and incubated for 15 minutes at room temperature.
# 6. Luminescence was measured on a ViewLux plate reader (PerkinElmer). Post-screen data processing used DMSO controls as 100% viability and empty wells as 0% viability and dose response curve fitting was done for all 11 concentrations for each compound.
# [1] = TFE3-RCC UOK109 viability, measured here: UOK109 Z-AUC
# [2] = TFE3-RCC viability, measured here: UOK124 Z-AUC
# [3] = TFE3-RCC viability, measured here: UOK145 Z-AUC
Compound,z-score [1],z-score [2],z-score [3]
CN1C(=O)CCS(=O)(=O)C1c1ccc(Cl)cc1 (stereo not drawn),0.949,0.189,0.774
COc1cc(OC)c(OC)cc1C=O,0.0222,0.514,0.092
O=P1(N(CCCl)CCCl)NCCCO1 (stereo not drawn),0.655,0.953,1.4
CC(C)c1cccc(C(C)C)c1O,-1.1,0.663,0.666
CC(NC(C)(C)C)C(=O)c1cccc(Cl)c1 (stereo not drawn),0.679,0.615,0.622
CC(C)C[C@H](CN)CC(=O)O,-0.701,0.851,0.709
